Out of some 87,000 compounds screened, about 360 (0.41%) were called active. The entries come from a sample that favours actives as a whole. Values without a mark were called inactive. Cut-off read from the data, not from the text of the source: active = cytotoxicity above about 50%; inactive = the rest.
Assay: cytotoxicity in HT1080 fibrosarcoma cells, cell-based, fluorescence readout (AID 620);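 note: cells exposed to compound overnight then 4 h with Alamar Blue; 0% = vehicle DMSO and 100% = killing control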
Details: HT1080 viability, at 10 µM, active compounds read high

| Compound | cytotoxicity |
| --- | --- |
| CC(=O)NC1C(=O)N(C)c2ccc(Br)cc21 (stereo unspecified) | -16.4% |
| COc1ccccc1NC(=O)c1oc2ccccc2c1NC(=O)c1cc(OC)c(OC)c(OC)c1 | 50% (active) |
| Cc1ccc(NC(=O)CN2CCCCCC2)c(Br)c1 | -14.9% |
| Cc1ccccc1Cc1c(C)nc2nc(SCC(=O)NCc3ccco3)nn2c1C | -13.4% |
| Cn1c(=O)c2c(nc(Br)n2CC(=O)c2cccs2)n(C)c1=O | -2.7% |
| COc1ccc(-c2c/c(=N\c3nc(-c4ccccc4)c(C)s3)c3ccccc3o2)cc1O | 60% (active) |
| Cc1oc(-c2ccccc2F)nc1CN1CCC(C(=O)NCc2cccs2)CC1 | -2.2% |
| COc1ccc(NC(=O)c2cc(=O)c3ccccc3o2)cn1 | 7% |
| CSc1nc(C)c2cc(C)oc2n1 | 10.3% |
| O=C(Nc1ccc2nc(-c3ccccc3)[nH]c2c1)c1cccs1 | 56.7% (active) |
| COc1ccc(OC)c(-n2nnnc2SCC(=O)Nc2ccc(C(=O)N3CCCCC3)cc2)c1 | -11.6% |
| CSc1nnc(-c2ccc(S(=O)(=O)N3CCOCC3)cc2)n1CC1CCCO1 (stereo unspecified) | 0.1% |
| CCCOc1ccccc1C1CC(=O)Nc2cc3c(cc21)OCCO3 (stereo unspecified) | 58.6% (active) |
| Cc1ccc(N=Nc2c(C)[nH][nH]c2=O)c(C)c1 | 1.8% |
| CCSc1nnc(NC(=O)c2csc(C)c2)s1 | 25.7% |
| COc1cc(C(=O)Nc2nnc(CC(=O)N3CCOCC3)s2)cc(OC)c1OC | -1% |
| CCC(=O)Nc1nonc1-c1nc2ccccc2n1CC(C)C | 2.9% |
| Nc1nonc1C(=O)NCCNCc1cc(Br)ccc1OCc1ccccc1F | 99.7% (active) |
| Cc1ccccc1S(=O)(=O)Cc1ccc(C(=O)N2CC(C)CC(C)C2)o1 (stereo unspecified) | -14.1% |
| O=c1oc2c(CN3CCOCC3)c(O)c(Cl)cc2c2c1CCC2 | 7.1% |
| COC(=O)c1ccc(OC(=O)c2ccc(OC)c(OC)c2)c(OC)c1 | -8% |
| Cn1c(SCc2ccon2)nc2ccccc2c1=O | 2.4% |
| Cc1cccc(NS(=O)(=O)c2cccc3cccnc23)n1 | 9% |
| Cc1sc2ncnc(NCC3CCCO3)c2c1C (stereo unspecified) | -6.6% |
| CC1=CC(C)(C)N(S(=O)(=O)c2ccc(C)cc2)c2ccc(C)cc21 | 64.1% (active) |
| C=CCOC(=O)c1[nH]c2c(c1C)C(=O)CC(c1ccco1)C2 (stereo unspecified) | 67.5% (active) |

| Compound | cytotoxicity |
| --- | --- |
| CN(C)c1ccc(C(=O)c2ccc(N(C)C)c3ccccc23)cc1 | 69.6% (active) |
| Cn1c(=O)c(=O)n(C)c2cc(S(=O)(=O)N3CCc4ccccc43)ccc21 | -4% |
| COc1ccccc1-c1cc(C(F)(F)F)nc(S(=O)(=O)CCCC(=O)N2CCCCC2C)n1 (stereo unspecified) | 18.6% |
| COc1ccc(NC(=O)CCN2CCN(S(=O)(=O)c3ccc(Cl)cc3)CC2)cc1 | -5.2% |
| CCCCN(C)Cc1c(O)ccc2c(-c3ccccc3)cc(=O)oc12 | 11.9% |
| CCN(CC)Cc1c(-c2ccccc2)[nH]c2ccc(C)cc2c1=O | 5.1% |
| CCn1c(SCC(=O)Nc2ccc3c(c2)OCCO3)nnc1-c1ccccn1 | 37% |
| O=C(NCc1ccc(F)cc1)C1CCN(C(=O)NCc2ccccc2)CC1 | -1% |
| Fc1ccc(C2=Nn3c(nnc3-c3n[nH]c4c3CCC4)SC2)cc1 | 5.8% |
| O=C(Nc1cccc(Cl)c1)N(CCN1CCOCC1)Cc1cccc(Cl)c1 | 24% |
| Cc1cc(NC(=O)C2CC(c3ccc(Cl)cc3)=NO2)no1 (stereo unspecified) | -7.6% |
| C/C=C/COC(=O)c1[nH]c2c(c1C)C(=O)CC(c1ccco1)C2 (stereo unspecified) | 65.5% (active) |
| Cc1ccc(-c2noc(-c3ccccc3C(=O)N3CCOCC3)n2)cc1 | -2.2% |
| O=C(C1CC1)N1CCN=C1SCc1ccccc1 | -4.5% |
| O=C(COC(=O)c1cnccn1)NCCc1ccccc1 | -15.3% |
| Cc1cccc(Nc2nn3c(=O)c4ccccc4nc3s2)c1 | 6.1% |
| Clc1ccccc1-c1nnc2sc(-c3ccncc3)nn12 | -1.3% |
| CCOC(=O)C1CCCN(C(=O)C2CCN(S(=O)(=O)c3cnc[nH]3)CC2)C1 (stereo unspecified) | 3.9% |
| CC(C)(C)c1ccc(C(O)CCCN2CCC(C(O)(c3ccccc3)c3ccccc3)CC2)cc1 (stereo unspecified) | 93.4% (active) |
| N#CC1=C(N)Oc2cc(N)ccc2C1c1ccc(F)cc1 (stereo unspecified) | -0.8% |
| COc1ccc(OC)c(S(=O)(=O)n2nc(-c3ccccc3)cc2N)c1 | -6.1% |
| O=C(CSc1nc2ncc(Br)cc2[nH]1)Nc1ccc2c(c1)OCO2 | 2.1% |
| Cc1cccc2cc(CN(CCN3CCOCC3)C(=O)Nc3ccccc3F)c(=O)[nH]c12 | 13.6% |
| c1ccc(-c2cn3c(n2)CCc2ccc4cccnc4c2-3)cc1 | 37% |
| C=CCN1C(=O)S/C(=C/c2ccsc2)C1=O | 2.6% |
| COc1ccc(C(=O)N2CCN(c3cccc(Cl)c3)CC2)cc1 | -4.7% |

| Compound | cytotoxicity |
| --- | --- |
| COc1cc(OC)c(NC(=O)CCc2ccccc2)cc1Cl | -15.4% |
| CCOC(=O)c1[nH]c(C)c(C(=O)Nc2ccc(Cl)cc2)c1C | 0.6% |
| COc1cccc(C2C(C(N)=O)=C(C)Nc3nc(CCCO)nn32)c1OC (stereo unspecified) | 1% |
| Oc1ccc(-c2nc(-c3ccc(O)c(O)c3)cs2)cc1 | 61.2% (active) |
| NS(=O)(=O)c1ccc(Nc2nc(-c3ccc4ccccc4c3)cs2)cc1 | -2.9% |
| COc1cccc(C2c3c(-c4cc(Cl)c(C)cc4O)n[nH]c3C(=O)N2Cc2cccnc2)c1 (stereo unspecified) | -4.8% |
| Oc1ccc(Nc2nc(-c3ccc(O)cc3)cs2)cc1 | 2.8% |
| COc1ccc(C(=O)c2ccc(OC)c(OC)c2)cc1OC | 14.8% |
| Cc1noc(C)c1COc1ccc(C(=O)OCC(=O)N2CC(=O)Nc3ccccc32)cc1 | -12.1% |
| CCOC(=O)c1c(NC(=O)CN(C)C)sc(C(=O)N(CC)CC)c1C | 25.3% |
| COc1ccc(OC)c(NC(=O)CN2C(=O)c3ccccc3S2(=O)=O)c1 | -3.4% |
| CCn1ncc(C2=NOC(C(=O)NCc3ccc(OC)cc3)C2)c1C (stereo unspecified) | 2% |
| Cc1cc(C)c2nc(SCC(=O)Nc3ccccc3N3CCOCC3)c(C#N)cc2c1 | 4.9% |
| CCOC(=O)Nc1sc(C(=O)N(CC)CC)c(C)c1C(=O)OCC | -6% |
| O=C(Nc1cc(C(F)(F)F)ccc1N1CCOCC1)c1c(F)c(F)c(F)c(F)c1F | 1.3% |
| Oc1ccc(CN2CCc3ccccc3C2)c2cccnc12 | 33.5% |
| Cc1cc(C)n(-c2nnc(C)n2/N=C/c2cc(Br)ccc2OCc2ccccc2)n1 | 5.9% |
| Cc1cccc2cc3c(N)c(C#N)sc3nc12 | 2.6% |
| Cc1ccc2c(c1)c1c3n2CCCNC3CCC1 (stereo unspecified) | -1.3% |
| CCN(CC)CC(=O)c1c[nH]c2ccccc12 | 3.6% |
| O=C(CSc1nc2ccccc2[nH]1)Nc1cc(C(F)(F)F)ccc1N1CCOCC1 | -2.4% |
| COc1ccc(Cl)cc1S(=O)(=O)N1CCN(C(=O)c2cc(OC)c(OC)c(OC)c2)CC1 | -2.5% |
| Cc1ccc(-n2c(-c3ccc(Br)cc3)c[n+]3c2CCc2ccc4cccnc4c2-3)cc1 | 63.8% (active) |
| CC(=O)N=c1sc2ccccc2n1C | -2.3% |
| Fc1ccc(C2C3=C(Nc4ncnn42)c2ccccc2OC3c2ccncc2)cc1 (stereo unspecified) | 14.5% |
| COc1ccccc1NC(=O)CSc1nnc(COc2ccc(Cl)cc2)n1Cc1ccco1 | -2% |

| Compound | cytotoxicity |
| --- | --- |
| COc1ccc(C(=O)Nc2nnc(C(F)(F)F)s2)cc1 | 66.8% (active) |
| O=C(CN1CCc2ccccc2C1)Nc1ccc(Br)cc1 | -3.2% |
| Nc1c(C(=O)NCc2ccc3c(c2)OCO3)c2nc3ccccc3nc2n1CCCN1CCOCC1 | 52.9% (active) |
| Cn1cc(/C=N/n2cnc3scc(-c4ccc(Cl)cc4)c3c2=O)c2ccccc21 | 57.8% (active) |
| COC(=O)c1cc2ccsc2n1Cc1nc(-c2ccc(OC)cc2)oc1C | -11.4% |
| O=C(CSc1nnc(-c2ccccn2)n1Cc1ccccc1)Nc1ccc2c(c1)OCO2 | 3.3% |
| Cc1cc(C)n(/N=C\c2c(O)ccc3ccccc23)c(=O)c1C(N)=O | 0% |
| O=C(c1cccc(F)c1)N1CCN(Cc2c[nH]c3ccccc23)CC1 | 2.4% |
| COc1cc(C2CC(=O)c3cnc(N4CCN(Cc5ccccc5)CC4)nc3C2)cc(OC)c1OC (stereo unspecified) | 52.5% (active) |
| CC(=O)N1[C@H](Cc2ccccc2)C=C[C@]1(C)C(=O)O | 6.6% |
| CCCCOc1ccc(S(=O)(=O)Nc2cc(OC)ccc2OC)cc1 | 4.8% |
| O=C(Nc1cc(Cl)ccc1O)C1CCCO1 (stereo unspecified) | -2.4% |
| Cc1cc(NC(=O)c2ccco2)ccc1-n1cnnn1 | -8.1% |
| N#Cc1cccc(Cn2nnc(-c3ccccc3)n2)c1 | 13.7% |
| Cc1oc2cc(O)cc(C)c2c(=O)c1-c1cnn(-c2ccccc2)c1 | 33.9% |
| CSc1cc(-c2ccccc2)n(Cc2ccc(Cl)cc2Cl)c(=O)c1C#N | -9.5% |
| CC1=CC(=O)C=C(C)C1=NOS(=O)(=O)c1ccccc1 | 51.3% (active) |
| O=C1CCC(=O)N1c1ccccc1-c1ccccc1 | -0.5% |
| CCOc1ccccc1-c1nc(-c2cc3ccccc3nc2OC)no1 | -4.6% |
| c1ccc(OCCOCCN2CCOCC2)cc1 | -2.8% |
| CCOc1ccc(C2=Nn3c(nnc3-c3ccc(OC)cc3)SC2)cc1 | 38% |
| Cc1ccc(-c2nc(CS(=O)CC(=O)NC3CCC(C)CC3)c(C)o2)cc1 (stereo unspecified) | -9.8% |
| CSc1cc(-c2ccccc2)n(Cc2ccccc2Cl)c(=O)c1C#N | 57.5% (active) |

Reference: PubChem BioAssay AID620 (Sanford-Burnham Center for Chemical Genomics, 2007)
